Screening data from PubChem BioAssay.
SW480 rereplic: DNA re-replication induction in SW480 cells | 1.8% of 340,000 active | AID 624297 | SW480 DNA re-replication, Hoechst DNA content imaging, 48 h | Potency, µM (titrated, usually from 46.1 µM), without a hit: at the highest dose re-replication activation, most hits filed as activators; also: potency is read from the fitted curve at half-maximal effect; % of control where 0% means no effect; nearly all actives have a fitted effect of over 55% in size
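SW480 cells exposed to compounds for 48 hr at 37 C, 5% CO2, then Hoechst-stained 40 min. Nuclear DNA content imaged by fluorescence scanning (405 nm excitation, 500-530 nm emission); re-replication scored as increased high-intensity nuclei.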
DT40 TDP1 CPT: DT40-hTDP1 cell growth loss with CPT; chicken DT40 Tdp1-/-;hTDP1 cells + 20 nM CPT, ATP luminescence, 48 h; Potency, µM (titrated, usually from 46.2 µM), inactives show top-dose activity change, negative = growth inhibition, most hits filed as inhibitors; 12% of 420,000 active; also: potency is read from the fitted curve at half-maximal effect; % is scaled to controls: 0 for no effect and ±100 for the full control effect; nearly all actives have a fitted effect of over 55% in size
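Chicken DT40 Tdp1-/- cells stably complemented with human TDP1 were seeded at 400 cells/well in medium containing 20 nM camptothecin, exposed to pin-transferred compounds, and grown at 37 °C for at least 48 hr. Viability was read as ATP luminescence.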
BCR signal inh: chronic active BCR signaling inhibition. 0.05% of 340,000 active. Potency, µM (top dose mostly 46.1 µM), for inactives: at the top dose activity change, negative = inhibition, most hits filed as inhibitors. ABC-DLBCL IkBa-CBG/CBR reporter, luminescence ratio, 4 h; active = well fitted inhibition curve with a large enough effect in the signal ratio, with a control signal flat, not every such curve was filed as active; inconclusive = small, poorly fitted or top-dose-only effect, or effect the other way, or a change in a side signal; the % refers to the signal ratio;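 also: potency is read from the fitted curve at half-maximal effect; plate controls were basal doxycycline-induced cells for no effect and cells given 10 µM MG132 for full effect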
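Compounds up to 46 uM were incubated four hours with TMD8 cells whose green CBG68 luciferase is fused to IkappaBalpha; red CBR luminescence normalised the signal, and concentration-effect curves were fitted to fusion, red and ratio data.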
TDP1 cell noCPT: qHTS for Inhibitors of human tyrosyl-DNA phosphodiesterase 1 (TDP1): qHTS in cells in absence of CPT; DT40 Tdp1-/- hTDP1 cells, no CPT, ATP luminescence, 48 h; Potency, µM (top dose mostly 46.2 µM), inactives show at the highest dose activity change, negative = growth inhibition, actives largely listed as inhibitors; 15% of 420,000 active; AID 686978, 2013; also: potency is read from the fitted curve at half-maximal effect; % is scaled to controls: 0 for no effect and ±100 for the full control effect; nearly all actives have a fitted effect of over 55% in size
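Growth kinetics read by CellTiter-Glo luminescence after ≥48 hr at 37 °C. Cells: DT40 Tdp1-/- stably carrying human TDP1, 400 per well, compound exposure in the absence of CPT (DMSO vehicle).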
IL1B secr inh: inflammasome signaling inhibition, IL-1 beta readout. THP-1 LPS/ATP IL-1B secretion, AlphaLISA, 16 h; stronger effect = lower value. activity change, % at 57.5 µM. 4.7% of 360,000 active. AID 743279; in the data active = activity change below about -50%; inconclusive = mostly about -30% to -49%; also: % is scaled to controls: 0 for no effect and ±100 for the full control effect
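Secreted IL-1B measured by AlphaLISA bead assay after 16 h compound exposure of THP-1 cells; compounds (final up to 57.5 uM) added 1 h before LPS (250 ng/mL) and ATP (1.25 mM) stimulation; lower signal means less secretion.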
MCF10A rereplic: DNA re-replication induction in MCF 10a cells | MCF 10A DNA re-replication, Hoechst nuclear intensity, 48 h | Potency, µM (top dose mostly 46.1 µM), inactives show at the top dose activity, positive = re-replication, actives largely listed as activators | 2.9% of 350,000 active | AID 624296; also: potency is read from the fitted curve at half-maximal effect; % of control where 0% means no effect; nearly all actives have a fitted effect of over 50% in size
Starred values were filed as active, the others as inactive; i = inactive; ? = inconclusive; / = no result shown; [ ] = remark or other dose. Most compounds without a hit are left out; they make up all but 19% or so of the library. Unless noted, calls follow the shape of the dose curve; as a rule, active = well fitted curve in the direction sought with a large enough effect; inconclusive = small, poorly fitted or top-dose-only effect, or another doubt; inactive = no such curve, though single readings can be large; an effect the other way counts as inactive or inconclusive.

SMILES	SW480 rereplic	DT40 TDP1 CPT	BCR signal inh	TDP1 cell noCPT	IL1B secr inh	MCF10A rereplic
CCOC(=O)C[C@@H]1OC[C@H](Cc2ccccc2)N1S(=O)(=O)c1ccc(C)cc1	/	?	/	?	-9	/
O=C1C(Cc2ccccc2)Nc2ncnc(N3CCCCC3)c2N1Cc1ccc(Cl)cc1 (configuration not stated)	24%	?	-5%	16µM*	-19	?
CC(C)(C)S(=O)N1Cc2cc(C(=O)O)nc(-c3cccc(-c4cc5ccccc5o4)c3)c2[C@H]1CCO (some centres not stated)	/	11%	/	44%	11	/
COc1ccc(C2=NN(C(=O)c3cccs3)C(c3ccccc3O)C2)cc1 (configuration not stated)	24%	?	?	?	-59*	21µM*
CCOc1ccccc1NC(=O)c1cc2c(=O)n(Cc3cccnc3)ccc2nc1C	/	-27%	/	-22%	/	/
CCCCNc1nccnc1-c1cccc(C=O)c1	/	18µM*	/	?	40	/
CC1CCN(C2=C(NS(=O)(=O)c3ccc(Cl)cc3)C(=O)c3ccccc3C2=O)CC1	-1%	-22%	?	-10%	-3	4%
Cc1cc(O)c(C(C)C)cc1NC(=O)Nc1cc(Cl)ccc1Cl	?	?	/	?	25	-2%
CCOC(=O)c1c(NC(=O)COc2ccccc2)sc2c1CC(C)(C)NC2(C)C	9%	?	0%	16µM*	-4	3%
COc1ccc(CN2CCC2(C)C(=O)Nc2ccc(OC)c(OC)c2)cc1 (configuration not stated)	/	?	/	?	-10	/
COc1ccc(CN2CC(=O)N(c3cc(Cl)ccc3C)C2=S)cc1OC	7%	?	-10%	?	-22	6%
O=C(Nc1cccc(C(F)(F)F)c1)c1cc2c(s1)-c1ccccc1OC2	-2%	20%	?	-20%	-13	?
Cc1nnc(N(C)C(=O)c2ccc3c(c2)OCO3)s1	-31%	2%	3%	0%	-15	-2%
Cc1coc2c(C)c3oc(=O)c(CCC(=O)N4CCC(C(=O)NCCCC(=O)O)(c5ccccc5)CC4)c(C)c3cc12	-19%	-8%	7%	-2%	-9	-3%
O=C(COc1ccccc1C(=O)Nc1ccccc1)Nc1ccccc1-c1ccccc1	/	13µM*	/	?	/	/
CC(=O)[C@]1(O)Cc2c(O)c3c(c(O)c2[C@@H](O[C@H]2C[C@H](N)[C@H](O)[C@H](C)O2)C1)C(=O)c1ccccc1C3=O	-219%	0.15µM*	/	0.0073µM*	-106*	2%
CCCCNc1cc(NC(C)=O)cc2cc(OC)c(OC)cc12	2%	18µM*	-10%	?	52	1%
COc1cccc(/C=N/Nc2nnc(C)n2N)c1OCc1ccccc1Cl	5%	?	?	23µM*	33	6%
CCCCc1ccc(-n2nc3cc(C)c(NC(=O)c4ccc(C#N)cc4F)cc3n2)cc1	/	-10%	/	-24%	/	/
CCOC(=O)C1(C)CCN1C(=O)c1ccc(C(C)(C)C)cc1 (configuration not stated)	/	16µM*	/	21µM*	3	/
CN(C(=O)CN1C(=O)/C(=C/c2ccccc2Cl)SC1=S)C1CCS(=O)(=O)C1 (configuration not stated)	0%	16µM*	-17%	?	?	?
CN(C(=O)c1ccccc1C(=O)OCC(=O)Nc1ccccc1)c1ccccc1	-15%	-14%	?	16%	11	-7%
CN(C)NC(=S)Nc1ccc(S(=O)(=O)N2CCCCC2)cc1	-128%	20%	-8%	?	4	-6%
Cc1cc(Br)ccc1NC(=O)CNC(=O)Cn1ncc(Cl)c(Cl)c1=O	?	4.1µM*	7%	3.7µM*	-98*	1.2µM*
CN(Cc1cccs1)c1nc(-c2cccnc2)nc2ccccc12	2%	23µM*	-1%	?	-92*	?
SMILES	SW480 rereplic	DT40 TDP1 CPT	BCR signal inh	TDP1 cell noCPT	IL1B secr inh	MCF10A rereplic
Cn1c(-c2ccc(F)cc2)cnc1NCc1cccc([N+](=O)[O-])c1	-12%	?	-7%	?	?	8%
O=c1c2sc3ccccc3c2n(Cc2cccc(Cl)c2)c(=O)n1Cc1ccco1	/	21µM*	/	23µM*	/	/
CCCCCCC(=O)N1C/C=C\C(c2ccc(OC)cc2)N(Cc2ccc(F)cc2)C(=O)[C@H]1Cc1ccccc1 (some centres not stated)	-90%[9.22 µM]	18µM*	13%	18µM*	-4	-17%
Cc1ccc(S(=O)(=O)Nc2ccc(Br)cc2C(NCC(=O)O)c2ccccc2)cc1 (configuration not stated)	22%	-4%	?	6%	8	?
Cc1cc(C(=O)N2CCN(c3ccc(F)cc3)CC2)c2c(C)nn(-c3cccc(Cl)c3C)c2n1	/	21µM*	/	15µM*	/	/
Cn1c(O)c(N=NC(=S)Nc2ccccc2F)c2cc(S(=O)(=O)N3CCOCC3)ccc21	?	5.2µM*	?	5.8µM*	25	5%
COc1ccc(C2=CC(=O)N(Nc3ccccc3)C2=O)cc1	4.1µM*	18µM*	?	21µM*	-55*	?
CCCCCCC=C1CCC(CN2CCCC2)C1=O (configuration not stated)	/	2.9µM*	/	4.1µM*	-22	/
CC(C)(C)CC(C)(C)c1ccc(O)c(CN2CCN(CCC#N)CC2)c1	?	?	?	23µM*	-57*	18µM*
Nc1cc(N)cc(-c2nc3ccccc3[nH]2)c1	-6%	10µM*	?	18µM*	17	-5%
CC(CCc1ccccc1)NC(=O)Cn1c(=O)nc(-c2ccccc2F)c2cc(Cl)ccc21 (configuration not stated)	/	-8%	/	-26%	/	/
O=C(C1=C[C@H](c2ccc3c(c2)OCO3)C[C@H](OCc2ccc(CO)cc2)O1)N1CCN(Cc2ccc3c(c2)OCO3)CC1	-15%	?	?	?	?	7%
CCN(CC)C(=O)c1[nH]cnc1C(=O)N[C@@H](C)C(=O)OCc1ccccc1	-1%	?	8%	10µM*	-5	18%
CC(C)C(NS(=O)(=O)c1ccc2c(c1)oc(=O)n2C)C(=O)NCCc1ccc(Cl)cc1 (configuration not stated)	/	-6%	/	-15%	/	/
COCCn1c(N)c(C(=O)NCC2CCCO2)c2nc3ccccc3nc21 (configuration not stated)	10µM*	?	?	?	-18	?
